According to PubChem BioAssay:
Activity calls are given as the source filed them. Unless noted, the rule behind the calls is not given here.

Experiments:
[1] = HepG2 liver cancer cell viability effects, profiling panel, resazurin fluorescence, 24 h, PK04 Diversity Set (AID 1172); conditions: higher = more signal; note: test concentration not given here
[2] = basal S. cerevisiae growth modulation, no modifier, primary screen, OD600, strain BY4716, 24 h, basal condition (AID 1173); conditions: OD600, 24 h, higher = more signal, called active from +8 up or from −8 down
[3] = MM1S myeloma cell viability, profiling panel, resazurin fluorescence, basal, 24 h, PK04 Diversity Set (AID 1174); conditions: higher = more signal, called active from +8 up or from −8 down;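 note: MM1S multiple myeloma cell line; test concentration not given here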
[4] = target: Dihydroorotate dehydrogenase (quinone), mitochondrial (Plasmodium falciparum (isolate 3D7)) (UniProt Q08210); experiment: PfDHODH enzyme inhibitors, primary screen, biochemical, C-terminal His tag, absorbance 600 nm (AID 1175); conditions: DCIP absorbance 600 nm, higher = more signal, called active from +8 up or from −8 down;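 note: recombinant parasite enzyme with a five histidine tag at its C terminus; test concentration not given here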
[5] = P. aeruginosa biofilm formation inhibitors, primary screen, strain PAO1, LB-PBS medium, absorbance 600 nm (AID 1176); note: test concentration not given here; conditions: P. aeruginosa PAO1 growth/biofilm, A600, 12 h; higher = more signal
[6] = S. cerevisiae RM11-1a growth modifiers, primary screen, strain RM11-1a, OD600, basal, 24 h (AID 1177); conditions: OD600, 24 h, higher = more signal, called active from +8 up or from −8 down;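 note: cultures grown under basal conditions with no added stressor; test concentration not given here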
[7] = E. coli acrAB mutant growth effects, primary screen, E. coli filamentation inducers, strain DRC39, OD650, 24 h (AID 1178); conditions: higher = more signal, called active from +8 up or from −8 down;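 note: growth measured as culture turbidity by optical density at 650 nm; test concentration not given here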
[8] = E. coli acrAB mutant growth effects, primary screen, E. coli filamentation inducers, strain DRC39, OD650, 48 h (AID 1179);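 note: screen aims at cell division blockers that make cells filament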; conditions: E. coli DRC39 delta-acrAB growth, higher = more signal, called active from +8 up or from −8 down
[9] = RPMI8226 myeloma cell viability, profiling panel, resazurin fluorescence, basal, 24 h, PK04 Diversity Set (AID 1180); conditions: higher = more signal;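 note: RPMI8826 multiple myeloma cell line at 5000 cells per well; test concentration not given here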
[10] = target: E3 ubiquitin-protein ligase XIAP (Homo sapiens) (UniProt P98170); experiment: XIAP binders, primary screen, biophysical, small-molecule microarray, fluorescence 635 nm (AID 1181); conditions: small-molecule microarray binding, higher = more signal;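 note: score merges 667 nm emission and signal to noise over triplicate slides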
E3 ubiquitin-protein ligase XIAP (Homo sapiens), sequence (P98170 whole entry, looked up): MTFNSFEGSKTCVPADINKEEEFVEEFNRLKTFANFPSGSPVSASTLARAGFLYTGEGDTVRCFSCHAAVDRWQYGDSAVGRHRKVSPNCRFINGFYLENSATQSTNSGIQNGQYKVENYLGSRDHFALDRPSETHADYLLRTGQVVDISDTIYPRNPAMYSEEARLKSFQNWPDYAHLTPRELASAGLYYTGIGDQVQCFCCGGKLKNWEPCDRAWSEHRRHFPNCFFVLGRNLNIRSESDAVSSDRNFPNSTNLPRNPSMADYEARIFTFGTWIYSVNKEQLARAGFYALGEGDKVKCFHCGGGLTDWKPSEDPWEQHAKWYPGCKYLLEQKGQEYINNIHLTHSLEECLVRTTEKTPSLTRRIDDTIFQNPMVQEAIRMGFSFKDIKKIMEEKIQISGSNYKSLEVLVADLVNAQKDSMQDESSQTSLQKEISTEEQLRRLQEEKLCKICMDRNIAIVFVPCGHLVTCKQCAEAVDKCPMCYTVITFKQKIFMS

Dihydroorotate dehydrogenase (quinone), mitochondrial (Plasmodium falciparum (isolate 3D7)), sequence (Q08210 whole entry, looked up): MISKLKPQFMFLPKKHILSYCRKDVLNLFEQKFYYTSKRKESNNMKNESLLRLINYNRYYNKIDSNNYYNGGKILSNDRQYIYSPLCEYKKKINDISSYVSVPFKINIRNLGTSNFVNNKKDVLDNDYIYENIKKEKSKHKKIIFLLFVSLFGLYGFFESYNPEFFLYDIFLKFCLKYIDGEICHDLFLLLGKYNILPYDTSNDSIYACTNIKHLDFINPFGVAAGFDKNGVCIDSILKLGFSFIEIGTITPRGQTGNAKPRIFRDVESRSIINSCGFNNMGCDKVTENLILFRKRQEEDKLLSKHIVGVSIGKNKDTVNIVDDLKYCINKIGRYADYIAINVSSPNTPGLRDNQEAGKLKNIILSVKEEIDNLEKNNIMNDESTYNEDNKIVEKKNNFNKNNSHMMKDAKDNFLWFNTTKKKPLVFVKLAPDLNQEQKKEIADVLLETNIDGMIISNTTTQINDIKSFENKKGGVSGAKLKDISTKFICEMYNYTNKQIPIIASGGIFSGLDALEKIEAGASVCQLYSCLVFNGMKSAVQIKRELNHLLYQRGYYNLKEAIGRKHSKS

Row | Structure (SMILES) | z-score [1] | z-score [2] | z-score [3] | composite z-score [4] | z-score [5] | z-score [6] | z-score [7] | z-score [8] | z-score [9] | composite z-score [10]
1 | CCOC(=O)[C@H](CC(C)C)NC(=O)CCC1CC(OC(=O)NCCc2ccc(F)cc2)CC2(CCCC(COC(=O)NCc3ccccc3)O2)O1 (stereo not given in full) | -0.816 | -0.849 (inactive) | 0.409 (inactive) | -2.24 (inactive) | -0.613 (inactive) | -0.0385 (inactive) | -0.221 (inactive) | -0.565 (inactive) | 0.185 | -0.0333
2 | CCCCC(=C=CC[C@H](O)c1ccccc1OCCO)C[C@H](O)COCc1ccccc1 | -0.325 | -1.18 (inactive) | -0.505 (inactive) | -2.89 (inactive) | 0.637 (inactive) | -0.0076 (inactive) | 0.156 (inactive) | 0.0347 (inactive) | -0.276 | -0.0062
3 | CCOC(=O)NN=C1C[C@@H](O)[C@@H](O)[C@@H]2[C@@H]3C(=O)N(C4CCCCC4)C(=O)[C@@H]3CC[C@@H]12 | -0.252 | 0.126 (inactive) | -0.292 (inactive) | -1.71 (inactive) | 0.283 (inactive) | -0.845 (inactive) | -0.959 (inactive) | -0.499 (inactive) | -0.145 | -0.102
4 | O=C1[C@H]2[C@H]3[C@H](O)[C@H](O)CC(=NOCc4ccccc4)[C@H]3CC[C@H]2C(=O)N1c1ccc(F)cc1F | 1.15 | -1.51 (inactive) | -0.254 (inactive) | -0.738 (inactive) | 0.328 (inactive) | -0.645 (inactive) | 0.586 (inactive) | 0.535 (inactive) | 1.28 | 0.104
5 | CC(C)=C1C(=O)C(c2ccccc2)=C2CN3C(=O)N(CCc4ccccc4)C(=O)[C@]3(Cc3ccc(F)cc3)[C@H]21 | -1.22 | 0.255 (inactive) | -1.53 (inactive) | -0.0278 (inactive) | 1.4 (inactive) | 0.223 (inactive) | -0.933 (inactive) | -0.853 (inactive) | -0.942 | -0.02
6 | Cc1cc2c(c(=O)o1)[C@H](O)[C@H]1O[C@H]1C2=O | 0.145 | -2 (inactive) | -1.19 (inactive) | 0.44 (inactive) | -0.282 (inactive) | -0.627 (inactive) | -0.973 (inactive) | -0.662 (inactive) | -0.764 | -0.176
7 | CCCC[C@@H](O)C1=C(C)C[C@H]2C(=O)N(Cc3ccccc3)C(=O)[C@H]2[C@H]1CO | -0.31 | -3.87 (inactive) | -0.327 (inactive) | -2.65 (inactive) | 0.27 (inactive) | 0.161 (inactive) | 0.11 (inactive) | 0.183 (inactive) | -0.287 | -0.0911
8 | CO[C@@H]1COC(=O)CC=C[C@@H](C)[C@H](OC)COC(=O)[C@H](COCc2ccccc2)NC(=O)CC=C[C@H]1C | 0.628 | -1.13 (inactive) | -0.0928 (inactive) | -0.0234 (inactive) | -0.225 (inactive) | -0.47 (inactive) | 0.406 (inactive) | -0.723 (inactive) | 1.35 | 0.17
9 | CC1CC/C=C\[C@H]2OC34C=CCN(C(C)C)C(=O)[C@H]3N(CCCO)C(=O)[C@@H]4C2C(=O)O1 (stereo not given in full) | 0.49 | -0.404 (inactive) | 0.48 (inactive) | 0.395 (inactive) | -0.91 (inactive) | -0.467 (inactive) | 1.05 (inactive) | 0.634 (inactive) | 0.817 | 0.0131
10 | N#Cc1ccc(NN2C(C(O)c3cccc4ccccc34)C=CC3C(=O)N(c4ccccc4)C(=O)C32)cc1 (stereo not given) | -0.707 | 0.185 (inactive) | -0.605 (inactive) | 0.199 (inactive) | 0.487 (inactive) | 0.806 (inactive) | -0.586 (inactive) | 0.434 (inactive) | -0.28 | 0.0791
11 | CCc1cccc(NC(=O)O[C@H]2[C@H](OC(=O)Nc3ccc4c(c3)OCO4)[C@@H](OC(=O)Nc3ccc4c(c3)OCO4)[C@@H](OC)O[C@@H]2CO)c1 | 1 | 1.04 (inactive) | -0.517 (inactive) | -0.0004 (inactive) | 0.745 (inactive) | 1.88 (inactive) | 1.57 (inactive) | 0.494 (inactive) | -0.36 | -0.173
12 | C#C[C@@H]1Oc2ccccc2S(=O)(=O)N2CCC[C@H]12 | -0.768 | -2.6 (inactive) | -0.46 (inactive) | 0.515 (inactive) | 0.0359 (inactive) | 0.494 (inactive) | -0.689 (inactive) | -0.816 (inactive) | -0.776 | -0.38
13 | O=C(NN=C1C[C@@H](O)[C@@H](O)[C@@H]2[C@@H]3C(=O)N(c4cccc(Oc5ccccc5)c4)C(=O)[C@@H]3CC[C@H]12)OCc1ccccc1 | 0.615 | -0.841 (inactive) | -0.0525 (inactive) | 0.294 (inactive) | -0.708 (inactive) | -0.474 (inactive) | 0.578 (inactive) | 0.514 (inactive) | 0.49 | -0.141
14 | O=C1[C@H]2[C@H]3[C@H](O)[C@H](O)CC(=NOC[C@@H](O)COCc4ccco4)[C@H]3CC[C@H]2C(=O)N1Cc1ccc2c(c1)OCO2 | 0.102 | 0.684 (inactive) | -0.293 (inactive) | -0.566 (inactive) | -0.85 (inactive) | 0.0885 (inactive) | 0.786 (inactive) | 1.11 (inactive) | 0.263 | 0.0049
15 | COC(=O)[C@@]1(Cc2ccc(F)cc2)[C@H]2c3cc(C(=O)N(C)C)n(Cc4ccc(OC)c(OC)c4)c3C[C@H]2CN1C(=O)c1ccccc1 | -1.05 | -0.0211 (inactive) | -1.8 (inactive) | -3.71 (inactive) | 3.14 (inactive) | 0.348 (inactive) | -0.252 (inactive) | -1.45 (inactive) | -0.484 | 0.276
16 | CN1C(=O)C2C(C1=O)C1C=C(CCCO)C2C(c2ccc(CN3CCCC3)cc2)N1C (stereo not given) | -1.03 | 1.04 (inactive) | -1.78 (inactive) | -3.89 (inactive) | -1.02 (inactive) | 0.626 (inactive) | -0.815 (inactive) | -0.296 (inactive) | -0.802 | 0.182
17 | O=C1O[C@@H](c2ccccc2)[C@@H](c2ccccc2)N2[C@@H](c3ccc(OCCO)cc3)[C@]3(C(=O)Nc4ccccc43)[C@@H](C(=O)N3CCN(c4ncccn4)CC3)[C@H]12 | -0.18 | 0.944 (inactive) | -0.271 (inactive) | -2.37 (inactive) | 1.47 (inactive) | 2.78 (inactive) | 0.142 (inactive) | 1.07 (inactive) | 0.652 | -0.227
18 | COC(=O)CC=C[C@@H](C)[C@H](OC)c1ccccc1Br | -0.327 | -1.15 (inactive) | -0.397 (inactive) | -2.6 (inactive) | -0.655 (inactive) | 0.791 (inactive) | 0.25 (inactive) | -0.129 (inactive) | 0.0866 | -0.241
19 | CC(C)(C)N1C(=O)[C@H]2[C@H]3[C@H](O)[C@H](O)CC(=NO[C@@H]4O[C@H](CO)[C@@H](O)[C@H](O)[C@H]4O)[C@@H]3CC[C@H]2C1=O | -0.332 | -0.597 (inactive) | -0.236 (inactive) | 0.0902 (inactive) | 0.0821 (inactive) | -0.471 (inactive) | 0.398 (inactive) | 0.441 (inactive) | -0.449 | 0.144
20 | CC(=O)OC[C@H]1O[C@@H](ON=C[C@@H](C)[C@H](OCc2ccccc2)C(C)C)[C@H](OC(C)=O)[C@@H](OC(C)=O)[C@@H]1OC(C)=O | -1.04 | 0.0426 (inactive) | -2.37 (inactive) | -0.269 (inactive) | 1.01 (inactive) | -0.519 (inactive) | 0.153 (inactive) | 0.722 (inactive) | -0.8 | -0.162
21 | COC(=O)[C@H](C)NC(=O)CCC1CC(OC(=O)NCc2ccc3c(c2)OCO3)CC2(CCCC(COC(=O)NCCOc3ccccc3)O2)O1 (stereo not given in full) | 0.658 | -0.565 (inactive) | -0.951 (inactive) | -1.61 (inactive) | 0.875 (inactive) | -1.31 (inactive) | -0.388 (inactive) | -0.915 (inactive) | 0.891 | -0.105
22 | Cn1c(=O)n2n(c1=O)[C@H]1[C@H](O)[C@@H]3O[C@@H]3C(=NOC[C@@H](O)COCc3ccco3)[C@H]1CC2 | -0.31 | -0.419 (inactive) | -0.877 (inactive) | 0.0599 (inactive) | 0.823 (inactive) | -0.17 (inactive) | -0.157 (inactive) | 0.317 (inactive) | -0.378 | -0.0382
23 | COC(=O)C1(C)C=C2C(=C(c3ccccc3)C(=O)C2C)CN1 (stereo not given) | -1.44 | 0.558 (inactive) | -1.71 (inactive) | -0.784 (inactive) | 1.38 (inactive) | 0.376 (inactive) | -0.632 (inactive) | -0.348 (inactive) | -2.05 | 0.359
24 | COCCCNC(=O)[C@@]1(C)c2ccccc2C(=O)N(Cc2ccc(OC(F)(F)F)cc2)[C@H]1c1ccc(CO)cc1 | -0.576 | -0.0763 (inactive) | -0.741 (inactive) | -0.617 (inactive) | 0.431 (inactive) | -0.419 (inactive) | 0.434 (inactive) | 1.17 (inactive) | -0.661 | -0.148
25 | CCCNC(=O)OC[C@H]1O[C@H](CCON=CC[C@@H]2C=C[C@H](OC(C)=O)[C@@H](COC(C)=O)O2)C=C[C@@H]1Oc1ccc(OC)cc1 | 0.261 | 1.4 (inactive) | -0.387 (inactive) | -0.584 (inactive) | 0.0282 (inactive) | 0.394 (inactive) | 0.426 (inactive) | -0.371 (inactive) | 0.477 | -0.128
